# Laboratory results reported in PubChem BioAssay (NCI).
# About 79,000 compounds went through this panel and 15% of them were active in at least one assay; those are over-represented in the sample as a whole. A number with no mark means an inactive call. Calls of active or inactive are those of the source. Rule as the data show it: active = growth inhibition above about 70%; inactive = the rest.
# Assays:
# [1] = NCI Yeast Anticancer Drug Screen. Data for the wt1 strain (AID 149);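 also: 0% = growth of vehicle-treated wt1 cultures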; conditions: S. cerevisiae wt1 strain (SPY 50644) growth inhibition, active compounds read high
# Summary of the method: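 wt1 strain grown with compound or vehicle; inhibition taken from the growth difference.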
# [2] = NCI Yeast Anticancer Drug Screen. Data for the rad50EPP+ strain (AID 151);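 also: 0% = growth of vehicle-treated control cultures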; conditions: S. cerevisiae rad50 mutant strain, active compounds read high
# Summary of the method: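 Vehicle-normalised growth inhibition; rad50EPP+ yeast strain, altered in DNA damage repair, compound-treated.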
# [3] = NCI Yeast Anticancer Drug Screen. Data for the mgt1 strain (AID 153); conditions: S. cerevisiae mgt1 mutant growth inhibition, active compounds read high
# Summary of the method: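 Vehicle-normalized growth inhibition is determined in mgt1 yeast, a strain selected for a defined alteration in DNA repair or cell cycle control.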
# [4] = NCI Yeast Anticancer Drug Screen. Data for the rad50 strain (AID 155);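 also: 0% = growth of vehicle-only cultures of the same strain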; conditions: S. cerevisiae rad50 strain growth inhibition, active compounds read high
# Summary of the method: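 DNA repair mutant yeast, compound exposure, growth read-out; inhibition is taken relative to vehicle.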
# [5] = NCI Yeast Anticancer Drug Screen. Data for the mec2-1 strain (AID 157); conditions: S. cerevisiae mec2-1 strain, active compounds read high
# Summary of the method: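 Mutant yeast (mec2-1) grown with compound; growth inhibition relative to vehicle control reported.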
# [6] = NCI Yeast Anticancer Drug Screen. Data for the rad14 strain (AID 159);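 also: 0% = growth of vehicle-treated control cultures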; conditions: S. cerevisiae rad14 strain growth inhibition, active compounds read high
# Summary of the method: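 DNA repair-defective yeast, compound-exposed; % growth inhibition derived by comparison with vehicle-treated controls.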
# [7] = NCI Yeast Anticancer Drug Screen. Data for the sgs1 mgt1 strain (AID 161);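 also: 0% = growth of cultures given vehicle only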; conditions: S. cerevisiae sgs1 mgt1 strain, active compounds read high
# Summary of the method: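 Compounds are added to genetically altered yeast, and growth is compared with cultures given vehicle alone to give percent inhibition.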
# [8] = NCI Yeast Anticancer Drug Screen. Data for the CLN2oe strain (AID 163);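 also: 0% = growth of vehicle-only control cultures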; conditions: S. cerevisiae CLN2oe strain, active compounds read high
# Summary of the method: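 Compounds are applied to yeast harbouring a defined cell-cycle control change; reduced growth compared with vehicle-treated controls gives the value.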
# [9] = NCI Yeast Anticancer Drug Screen. Data for the cln2 rad14 strain (AID 165);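 also: 0% = growth equal to vehicle treated cultures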; conditions: S. cerevisiae cln2 rad14 strain, active compounds read high
# Summary of the method: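 Readout is yeast growth inhibition versus vehicle-treated controls, using a strain with cln2 and rad14 alterations exposed to compound.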
# [10] = NCI Yeast Anticancer Drug Screen. Data for the bub3 strain (AID 167); conditions: S. cerevisiae bub3 mutant strain, active compounds read high
# Summary of the method: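 In this screen, a yeast mutant lacking normal mitotic checkpoint function is challenged with compound. Relative growth versus vehicle gives the inhibition value.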
# [11] = NCI Yeast Anticancer Drug Screen. Data for the wt2 strain (AID 169);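 also: 0% = growth of vehicle-treated yeast cultures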; conditions: S. cerevisiae wt2 strain growth inhibition, active compounds read high
# Summary of the method: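 Against vehicle-treated controls, the growth of yeast exposed to each compound was compared, and the inhibition was recorded.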
# [12] = NCI Yeast Anticancer Drug Screen. Data for the mlh1 strain (AID 171);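 also: 0% = growth of vehicle-treated control cultures of the same strain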; conditions: S. cerevisiae mlh1 strain growth inhibition, active compounds read high
# Summary of the method: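 Measured: yeast growth. Reference: vehicle-treated controls. Organism: strain with a defined alteration affecting DNA damage repair or cell cycle control, treated with compound.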
# [13] = NCI Yeast Anticancer Drug Screen. Data for the sgs1 strain (AID 173);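 also: 0% = growth of vehicle-only control cultures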; conditions: S. cerevisiae sgs1 mutant, active compounds read high
# Summary of the method: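 Each compound was added to cultures of the altered yeast strain. Growth was recorded, and inhibition was derived by comparison with vehicle controls.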
# [14] = NCI Yeast Anticancer Drug Screen. Data for the mlh1 rad18 strain (AID 175); conditions: S. cerevisiae mlh1 rad18 strain growth inhibition, active compounds read high
# Summary of the method: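 Genetically defined yeast (DNA repair-deficient) exposed to compounds; growth inhibition determined relative to vehicle.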
# [15] = NCI Yeast Anticancer Drug Screen. Data for the rad18 strain (AID 177); conditions: S. cerevisiae rad18 mutant growth inhibition, active compounds read high
# Summary of the method: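 Vehicle-treated cultures served as the baseline for scoring compound-induced growth inhibition in DNA-repair-mutant yeast.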
# [16] = at 5.0 µM (retest, dose inferred, filed as 0.5)
# [17] = at 50.0 µM (retest, dose inferred, filed as 5.0)
compound,measurement,setting,value
O=C(CCC(=O)c1ccc(O)cc1)Oc1ccc(O)cc1,growth inhibition,[1]; at 1.2 µM,-2%
same,growth inhibition,[1]; at 3.7 µM,2%
same,growth inhibition,[1]; at 11.0 µM,-2%
same,growth inhibition,[1]; at 33.0 µM,-2%
same,growth inhibition,[1]; at 100.0 µM,1%
same,growth inhibition,[2]; at 1.2 µM,5%
same,growth inhibition,[2]; at 3.7 µM,9%
same,growth inhibition,[2]; at 11.0 µM,15%
same,growth inhibition,[2]; at 33.0 µM,17%
same,growth inhibition,[2]; at 100.0 µM,24%
same,growth inhibition,[3]; at 1.2 µM,1%
same,growth inhibition,[3]; at 3.7 µM,-1%
same,growth inhibition,[3]; at 11.0 µM,2%
same,growth inhibition,[3]; at 33.0 µM,2%
same,growth inhibition,[3]; at 100.0 µM,3%
same,growth inhibition,[4]; at 1.2 µM,2%
same,growth inhibition,[4]; at 3.7 µM,4%
same,growth inhibition,[4]; [16],-13%
same,growth inhibition,[4]; at 11.0 µM,2%
same,growth inhibition,[4]; at 33.0 µM,6%
same,growth inhibition,[4]; [17],16%
same,growth inhibition,[4]; at 50.0 µM,-2.75%
same,growth inhibition,[4]; at 100.0 µM,11%
same,growth inhibition,[5]; at 1.2 µM,-1%
same,growth inhibition,[5]; at 3.7 µM,3%
same,growth inhibition,[5]; [16],-2%
same,growth inhibition,[5]; at 11.0 µM,3%
same,growth inhibition,[5]; at 33.0 µM,7%
same,growth inhibition,[5]; [17],-11%
same,growth inhibition,[5]; at 50.0 µM,-22.5%
same,growth inhibition,[5]; at 100.0 µM,5%
same,growth inhibition,[6]; at 1.2 µM,-1%
same,growth inhibition,[6]; at 3.7 µM,-1%
same,growth inhibition,[6]; at 11.0 µM,-1%
same,growth inhibition,[6]; at 33.0 µM,1%
same,growth inhibition,[6]; at 100.0 µM,5%
same,growth inhibition,[7]; [16],-8%
same,growth inhibition,[7]; [17],10%
same,growth inhibition,[7]; at 50.0 µM,2.2%
same,growth inhibition,[8]; at 1.2 µM,3%
same,growth inhibition,[8]; at 3.7 µM,-11%
same,growth inhibition,[8]; at 11.0 µM,5%
same,growth inhibition,[8]; at 33.0 µM,3%
same,growth inhibition,[8]; at 100.0 µM,6%
same,growth inhibition,[9]; [16],-9%
same,growth inhibition,[9]; [17],40%
same,growth inhibition,[9]; at 50.0 µM,8.3%
same,growth inhibition,[10]; at 1.2 µM,12%
same,growth inhibition,[10]; at 3.7 µM,21%
same,growth inhibition,[10]; [16],18%
same,growth inhibition,[10]; at 11.0 µM,33%
same,growth inhibition,[10]; at 33.0 µM,40%
same,growth inhibition,[10]; [17],67%
same,growth inhibition,[10]; at 50.0 µM,29.1%
same,growth inhibition,[10]; at 100.0 µM,47%
same,growth inhibition,[11]; at 1.2 µM,-1%
same,growth inhibition,[11]; at 3.7 µM,-1%
same,growth inhibition,[11]; at 11.0 µM,-2%
same,growth inhibition,[11]; at 33.0 µM,1%
same,growth inhibition,[11]; at 100.0 µM,-1%
same,growth inhibition,[12]; at 1.2 µM,3%
same,growth inhibition,[12]; at 3.7 µM,0%
same,growth inhibition,[12]; at 11.0 µM,2%
same,growth inhibition,[12]; at 33.0 µM,1%
same,growth inhibition,[12]; at 100.0 µM,4%
same,growth inhibition,[13]; at 1.2 µM,1%
same,growth inhibition,[13]; at 3.7 µM,1%
same,growth inhibition,[13]; at 11.0 µM,1%
same,growth inhibition,[13]; at 33.0 µM,4%
same,growth inhibition,[13]; at 100.0 µM,6%
same,growth inhibition,[14]; [16],-18%
same,growth inhibition,[14]; [17],25%
same,growth inhibition,[14]; at 50.0 µM,1.35%
same,growth inhibition,[15]; at 1.2 µM,1%
same,growth inhibition,[15]; at 3.7 µM,-3%
same,growth inhibition,[15]; at 11.0 µM,-4%
same,growth inhibition,[15]; at 33.0 µM,-4%
same,growth inhibition,[15]; at 100.0 µM,-4%
C[n+]1c(-c2ccc(NC(=O)c3ccc(C(=O)Nc4ccc(-c5cn6ccccc6[n+]5C)cc4)cc3)cc2)cn2ccccc21,growth inhibition,[1]; at 1.2 µM,5%
same,growth inhibition,[1]; at 3.7 µM,3%
same,growth inhibition,[1]; at 11.0 µM,13%
same,growth inhibition,[1]; at 33.0 µM,70% (active)
same,growth inhibition,[1]; at 100.0 µM,92% (active)
same,growth inhibition,[2]; at 1.2 µM,-23%
same,growth inhibition,[2]; at 3.7 µM,-6%
same,growth inhibition,[2]; at 11.0 µM,36%
same,growth inhibition,[2]; at 33.0 µM,77% (active)
same,growth inhibition,[2]; at 100.0 µM,88% (active)
same,growth inhibition,[3]; at 1.2 µM,3%
same,growth inhibition,[3]; at 3.7 µM,2%
same,growth inhibition,[3]; at 11.0 µM,20%
same,growth inhibition,[3]; at 33.0 µM,85% (active)
same,growth inhibition,[3]; at 100.0 µM,92% (active)
same,growth inhibition,[4]; at 1.2 µM,3%
same,growth inhibition,[4]; at 3.7 µM,4%
same,growth inhibition,[4]; [16],16%
same,growth inhibition,[4]; at 11.0 µM,17%
same,growth inhibition,[4]; at 33.0 µM,76% (active)
same,growth inhibition,[4]; [17],98% (active)
same,growth inhibition,[4]; at 50.0 µM,74.8% (active)
same,growth inhibition,[4]; at 100.0 µM,91% (active)
same,growth inhibition,[5]; at 1.2 µM,4%
same,growth inhibition,[5]; at 3.7 µM,9%
same,growth inhibition,[5]; [16],5%
same,growth inhibition,[5]; at 11.0 µM,30%
same,growth inhibition,[5]; at 33.0 µM,82% (active)
same,growth inhibition,[5]; [17],98% (active)
same,growth inhibition,[5]; at 50.0 µM,56.5%
same,growth inhibition,[5]; at 100.0 µM,96% (active)
same,growth inhibition,[6]; at 1.2 µM,-2%
same,growth inhibition,[6]; at 3.7 µM,-2%
same,growth inhibition,[6]; at 11.0 µM,13%
same,growth inhibition,[6]; at 33.0 µM,84% (active)
same,growth inhibition,[6]; at 100.0 µM,96% (active)
same,growth inhibition,[7]; [16],15%
same,growth inhibition,[7]; [17],97% (active)
same,growth inhibition,[7]; at 50.0 µM,64.5%
same,growth inhibition,[8]; at 1.2 µM,-1%
same,growth inhibition,[8]; at 3.7 µM,-4%
same,growth inhibition,[8]; at 11.0 µM,18%
same,growth inhibition,[8]; at 33.0 µM,66%
same,growth inhibition,[8]; at 100.0 µM,89% (active)
same,growth inhibition,[9]; [16],32%
same,growth inhibition,[9]; [17],96% (active)
same,growth inhibition,[9]; at 50.0 µM,51.5%
same,growth inhibition,[10]; at 1.2 µM,-3%
same,growth inhibition,[10]; at 3.7 µM,9%
same,growth inhibition,[10]; [16],37%
same,growth inhibition,[10]; at 11.0 µM,30%
same,growth inhibition,[10]; at 33.0 µM,83% (active)
same,growth inhibition,[10]; [17],97% (active)
same,growth inhibition,[10]; at 50.0 µM,57.6%
same,growth inhibition,[10]; at 100.0 µM,93% (active)
same,growth inhibition,[11]; at 1.2 µM,4%
same,growth inhibition,[11]; at 3.7 µM,2%
same,growth inhibition,[11]; at 11.0 µM,18%
same,growth inhibition,[11]; at 33.0 µM,84% (active)
same,growth inhibition,[11]; at 100.0 µM,94% (active)
same,growth inhibition,[12]; at 1.2 µM,2%
same,growth inhibition,[12]; at 3.7 µM,1%
same,growth inhibition,[12]; at 11.0 µM,23%
same,growth inhibition,[12]; at 33.0 µM,89% (active)
same,growth inhibition,[12]; at 100.0 µM,94% (active)
same,growth inhibition,[13]; at 1.2 µM,-2%
same,growth inhibition,[13]; at 3.7 µM,1%
same,growth inhibition,[13]; at 11.0 µM,29%
same,growth inhibition,[13]; at 33.0 µM,83% (active)
same,growth inhibition,[13]; at 100.0 µM,93% (active)
same,growth inhibition,[14]; [16],52%
same,growth inhibition,[14]; [17],98% (active)
same,growth inhibition,[14]; at 50.0 µM,75.5% (active)
same,growth inhibition,[15]; at 1.2 µM,4%
same,growth inhibition,[15]; at 3.7 µM,2%
same,growth inhibition,[15]; at 11.0 µM,24%
same,growth inhibition,[15]; at 33.0 µM,81% (active)
same,growth inhibition,[15]; at 100.0 µM,92% (active)
